From PubChem BioAssay (NCATS) come the findings set out here.

Inconclusive results are not listed. Unmarked numbers belong to inactive results. Calls come from the whole dose curve; as a rule, active = well fitted inhibition curve with a large enough effect; inconclusive = small, poorly fitted or top-dose-only effect, or effect the other way; inactive = flat fitted curve, though single readings scatter.

The assay in a line: qHTS for Inhibitors of Plasmodium falciparum (CP250) proliferation (AID 504320).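 Note: plate controls were DMSO vehicle for no effect and 0.29 µM artemisinin control for full effect.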 The note with it: P. falciparum CP250 in erythrocytes, SYBR Green DNA, 72 h; series mostly up to 6.7 µM; activity change, negative = inhibition: at the top concentration. Put shortly: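 Erythrocytes infected with P. falciparum line (0.3% parasitemia, 2.5% hematocrit final) incubated with compounds 72 h at 37 °C, 5% CO2; SYBR Green lysis buffer added, fluorescence read next day. Normalized to 0.29 uM artemisinin and DMSO.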
Background: qHTS replaces the single test concentration by a dilution series.
Take `CCOC(=O)CN1C(=O)N[C@@H](CCc2ccccc2)C(C(=O)OC)=C1C`: the “activity change, negative = inhibition” value is 1.26%.

`Cc1cc2c(c(=O)n1-c1ccccc1)[C@H]1O[C@](c3ccsc3)(Cc3cc(C#N)ccc31)O2`: the “activity change, negative = inhibition” value is -10.8%. For the molecule `COC(=O)C1=C(C)N(Cc2ccco2)C(=O)N[C@@H]1c1ccc(Br)cc1`, the “activity change, negative = inhibition” value was 0.122%. With `COC(=O)N1C(C)=Cc2ccccc2C1C/C(C)=C/C(C)=O` (stereo not drawn), the “activity change, negative = inhibition” value is -0.586%.

As to `CCCCC1=CC2=CC(=O)C(C)(OC(=O)CC)C(=O)C2=CN1CCCCO` (stereo not drawn), the “activity change, negative = inhibition” value is 3.96%. As for `COCCN1C=C2C(=O)C(C)(OC(=O)CCc3ccccc3)C(=O)C=C2C=C1c1ccc(C#N)cc1` (stereo not drawn), the “activity change, negative = inhibition” value is -1.93%. The figure for `COC/C=C/C1=CC2=CC(=O)C(C)(OC(=O)c3cnc4ccccc4n3)C(=O)C2=CN1Cc1ccco1` (stereo not drawn) is -0.49%; for `CC(=O)C1=C(C)N(Cc2ccccc2)C(=O)N[C@H]1c1ccco1` it is 12.6%.
